What follows are compounds tested on FLT1. Conditions: concentration: 1 μM, replicates: in singlicate; n = 1.
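Further: KINOMEscan kinase panel screen.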

| SMILES | %Inh |
| --- | --- |
| Nc1ncnc2c1ncn2-c1ccc(Cl)cc1 [AH2635] | 39% |
| Nc1nc(-c2ccccc2F)c(-c2ccnc3ccccc23)s1 [GW560459] | 30% |
| COc1cc2ncn(-c3cc(OCc4ccc(S(C)(=O)=O)cc4)c(C(N)=O)s3)c2cc1OC [GW869979] | 0% |
| CCC(=O)c1c(-c2ccccc2)c2cc(Cl)ccc2c(=O)n1Cc1cc(C(=O)NC2CC2)n(C)n1 | 0% |
| Nc1n[nH]c2nnc(-c3ccccc3)c(-c3ccccc3)c12 [GW554060] | 20% |
| OCCCNc1nccc(-c2c(-c3cccc(C(F)(F)F)c3)nn3cc(C(F)(F)F)ccc23)n1 [GW630813] | 24% |
| O=C(NCCNc1ccnc(Nc2ccc(F)cc2)n1)Nc1ccc2c(c1)OCO2 [GSK1379882] | 0% |
| CCC(=O)c1c(-c2ccccc2)c2cc(Cl)ccc2c(=O)n1Cc1cc(S(C)(=O)=O)n(CCC(C)(C)O)n1 | 29% |
| FC(F)(F)c1ccc(-c2ncn(CCCN3CCOCC3)c2-c2ccncc2)cc1 [SB-217780] | 22% |
| COC(=O)c1c(-c2ccccc2)c2cc(Br)ccc2c(=O)n1Cc1ccc(S(C)(=O)=O)cc1 | 0% |
| CCCNC(=O)Nc1ccc(Oc2ncnc3ccn(C)c23)cc1 | 0% |
| CCn1c(-c2ccoc2)nc2cnccc21 [SB-733887] | 9% |
| CCn1c(-c2nonc2N)nc2ccccc21 [SB-693162/GW549034] | 0% |
| Cc1nc(N(C)[C@H]2CN(C(=O)CC#N)CC[C@H]2C)c2cc[nH]c2n1 | 0% |
| CCC(=O)c1c(-c2ccccc2)c2cc(Cl)ccc2c(=O)n1Cc1ccc(C(=O)O)cc1 | 0% |
| COc1ccc(Nc2nccc(N3CCC(NS(=O)(=O)c4ccc(NC(C)=O)cc4)C3)n2)cc1 (centres unmarked) [GSK1379729] | 26% |
| CCc1nc(-c2cccc(C)c2)c(-c2ccncc2)s1 | 13% |
| COc1cc(Nc2ccnc3ccc(C(F)(F)F)cc23)cc(OC)c1OC [GW577382] | 9% |
| COc1ccc(-c2cc3c(C)nc(N)nc3n([C@H]3CC[C@H](O)CC3)c2=O)cn1 | 0% |

| SMILES | %Inh |
| --- | --- |
| Cc1ccc(-c2ccc3c(ccc4sc5c(c43)NC[C@@H](C)N=C5N(C)C)n2)cn1 | 1% |
| Cc1nnc(-c2ccc(C)c(-c3ccc(C(=O)O)cc3)c2)o1 [GW608005] | 20% |
| COC(=O)c1c(-c2ccccc2)c2cc(C)ccc2c(=O)n1Cc1ccccc1 | 0% |
| COc1cccc(C2=C(Nc3cccc(C(=O)O)c3)C(=O)NC2=O)c1 [SB-390770] | 13% |
| Fc1cccc(CSc2nnc(-c3ccc4c(c3)CCO4)o2)c1 | 0% |
| Cc1cccc(-c2cc(-c3c[nH]nc3-c3ccccn3)ccn2)c1 [GW679395] | 13% |
| CN(C)c1cc(-c2ccc3c(N)n[nH]c3c2)nc(N)n1 [GSK2219329] | 20% |
| Cn1c(=O)c(F)c(Nc2ccc(I)cc2F)c2c(=O)n(OC[C@H](O)CO)cnc21 | 0% |
| Cc1nnc(-c2ccc3ncn(-c4ccc(S(C)=O)cc4)c3c2)o1 (centres unmarked) | 8% |
| CCC(=O)c1c(-c2ccccc2)c2cc(Cl)ccc2c(=O)n1Cc1cc(S(C)(=O)=O)n(CC(N)=O)n1 | 0% |
| COc1cccc(-n2cnc3c(N)ncnc32)c1 [SKF-97416] | 0% |
| CCCC(=O)Nc1n[nH]c2ncc(-c3cccc4ccccc34)cc12 [SB-642057] | 10% |
| CN1C(=O)C(Nc2cc(Cl)c(O)c(Cl)c2)=C(c2ccc(Cl)cc2)C1=O [SB-404321] | 0% |
| Nc1nccc2scc(-c3ccc4c(c3)CCN4C(=O)Cc3ccccc3)c12 [GSK2576924] | 22% |
| CCc1ccc(-c2ccc3c(c2)-c2nn(C)cc2S(=O)(=O)N3C)cc1 | 0% |
| O=C(NCc1cccs1)c1cc(C(=O)c2c(Cl)cccc2Cl)c[nH]1 [GW823670] | 2% |
| COC(=O)c1c(-c2ccccc2)c2cc(Br)ccc2c(=O)n1Cc1ccc(NC(=O)CCC(=O)O)cc1 | 0% |
| COc1ccc(CNC(=O)NC2CCN(c3ccnc(Nc4ccc(F)cc4)n3)C2)cc1 (centres unmarked) [GSK1379706] | 21% |

The compounds below were run on FLT3-autoinhibited. Conditions: concentration: 1 μM, replicates: in singlicate; n = 1.

| SMILES | %Inh |
| --- | --- |
| Nc1ncnc2c1ncn2-c1ccc(Cl)cc1 [AH2635] | 1% |
| Nc1nc(-c2ccccc2F)c(-c2ccnc3ccccc23)s1 [GW560459] | 0% |
| COc1cc2ncn(-c3cc(OCc4ccc(S(C)(=O)=O)cc4)c(C(N)=O)s3)c2cc1OC [GW869979] | 14% |
| CCC(=O)c1c(-c2ccccc2)c2cc(Cl)ccc2c(=O)n1Cc1cc(C(=O)NC2CC2)n(C)n1 | 0% |
| Nc1n[nH]c2nnc(-c3ccccc3)c(-c3ccccc3)c12 [GW554060] | 0% |
| OCCCNc1nccc(-c2c(-c3cccc(C(F)(F)F)c3)nn3cc(C(F)(F)F)ccc23)n1 [GW630813] | 0% |
| O=C(NCCNc1ccnc(Nc2ccc(F)cc2)n1)Nc1ccc2c(c1)OCO2 [GSK1379882] | 12% |
| CCC(=O)c1c(-c2ccccc2)c2cc(Cl)ccc2c(=O)n1Cc1cc(S(C)(=O)=O)n(CCC(C)(C)O)n1 | 2% |
| FC(F)(F)c1ccc(-c2ncn(CCCN3CCOCC3)c2-c2ccncc2)cc1 [SB-217780] | 23% |
| COC(=O)c1c(-c2ccccc2)c2cc(Br)ccc2c(=O)n1Cc1ccc(S(C)(=O)=O)cc1 | 0% |
| CCCNC(=O)Nc1ccc(Oc2ncnc3ccn(C)c23)cc1 | 2% |
| CCn1c(-c2ccoc2)nc2cnccc21 [SB-733887] | 65% |
| CCn1c(-c2nonc2N)nc2ccccc21 [SB-693162/GW549034] | 52% |
| Cc1nc(N(C)[C@H]2CN(C(=O)CC#N)CC[C@H]2C)c2cc[nH]c2n1 | 0% |
| CCC(=O)c1c(-c2ccccc2)c2cc(Cl)ccc2c(=O)n1Cc1ccc(C(=O)O)cc1 | 4% |
| COc1ccc(Nc2nccc(N3CCC(NS(=O)(=O)c4ccc(NC(C)=O)cc4)C3)n2)cc1 (centres unmarked) [GSK1379729] | 27% |
| CCc1nc(-c2cccc(C)c2)c(-c2ccncc2)s1 | 0% |
| COc1cc(Nc2ccnc3ccc(C(F)(F)F)cc23)cc(OC)c1OC [GW577382] | 0% |
| COc1ccc(-c2cc3c(C)nc(N)nc3n([C@H]3CC[C@H](O)CC3)c2=O)cn1 | 0% |

| SMILES | %Inh |
| --- | --- |
| Cc1ccc(-c2ccc3c(ccc4sc5c(c43)NC[C@@H](C)N=C5N(C)C)n2)cn1 | 0% |
| Cc1nnc(-c2ccc(C)c(-c3ccc(C(=O)O)cc3)c2)o1 [GW608005] | 4% |
| COC(=O)c1c(-c2ccccc2)c2cc(C)ccc2c(=O)n1Cc1ccccc1 | 13% |
| COc1cccc(C2=C(Nc3cccc(C(=O)O)c3)C(=O)NC2=O)c1 [SB-390770] | 5% |
| Fc1cccc(CSc2nnc(-c3ccc4c(c3)CCO4)o2)c1 | 23% |
| Cc1cccc(-c2cc(-c3c[nH]nc3-c3ccccn3)ccn2)c1 [GW679395] | 0% |
| CN(C)c1cc(-c2ccc3c(N)n[nH]c3c2)nc(N)n1 [GSK2219329] | 0% |
| Cn1c(=O)c(F)c(Nc2ccc(I)cc2F)c2c(=O)n(OC[C@H](O)CO)cnc21 | 0% |
| Cc1nnc(-c2ccc3ncn(-c4ccc(S(C)=O)cc4)c3c2)o1 (centres unmarked) | 0% |
| CCC(=O)c1c(-c2ccccc2)c2cc(Cl)ccc2c(=O)n1Cc1cc(S(C)(=O)=O)n(CC(N)=O)n1 | 0% |
| COc1cccc(-n2cnc3c(N)ncnc32)c1 [SKF-97416] | 9% |
| CCCC(=O)Nc1n[nH]c2ncc(-c3cccc4ccccc34)cc12 [SB-642057] | 5% |
| CN1C(=O)C(Nc2cc(Cl)c(O)c(Cl)c2)=C(c2ccc(Cl)cc2)C1=O [SB-404321] | 0% |
| Nc1nccc2scc(-c3ccc4c(c3)CCN4C(=O)Cc3ccccc3)c12 [GSK2576924] | 3% |
| CCc1ccc(-c2ccc3c(c2)-c2nn(C)cc2S(=O)(=O)N3C)cc1 | 0% |
| O=C(NCc1cccs1)c1cc(C(=O)c2c(Cl)cccc2Cl)c[nH]1 [GW823670] | 0% |
| COC(=O)c1c(-c2ccccc2)c2cc(Br)ccc2c(=O)n1Cc1ccc(NC(=O)CCC(=O)O)cc1 | 0% |
| COc1ccc(CNC(=O)NC2CCN(c3ccnc(Nc4ccc(F)cc4)n3)C2)cc1 (centres unmarked) [GSK1379706] | 0% |
